A selection: hits, their analogues and other compounds. The true share with any hit is near 4.8%.
TSHR ag: TSH receptor (human) agonism; HEK293-CNG-TSHR cells (CNG channel as cAMP sensor), membrane potential dye, cAMP; Potency, µM (titrated, usually from 57.1 µM), most hits filed as activators; 0.48% of 73,000 active; active = well fitted activation curve with a large enough effect in the main read-out, with a control signal flat, not every such curve was filed as active; inconclusive = small, poorly fitted or top-dose-only effect, or a change in a side signal; inactive = no such curve, though single readings can be large or run the other way; reference of the percent scale not stated here;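 note: the control signal comes from parental cells without the receptor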
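HEK 293 cells stably expressing TSHR and a cAMP-gated CNG channel; parental CNG-only cells as counterscreen. Cells preloaded 60 min with membrane potential dye plus 100 uM RO 20-1724, then compound 30 min; fluorescence read at 590 nm.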
ALOX15 inhib: 15-hLO (ALOX15) enzyme inhibition; P16050; purified 15hLO-1, xylenol orange hydroperoxide absorbance; Potency, µM (series often up to 57.1 µM), actives largely listed as inhibitors; 1.4% of 74,000 active; note: nearly all actives have a fitted effect of over 55% in size
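Quantitative HTS in 25 mM Hepes pH 7.5 containing 0.01% Triton X-100: human 15hLO-1 at 40 nM, arachidonic acid at 50 uM, 6 min turnover. Product quantified via ferrous oxidation/xylenol orange, 573:405 nm absorbance ratio.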
ERK AVP block: inhibitors of vasopressin-stimulated ERK signaling pathway. AID 995. Potency, µM (titrated, usually from 57.5 µM), most hits filed as inhibitors. 0.99% of 72,000 active. HEK293-V1b, vasopressin-stimulated pERK AlphaScreen; note: nearly all actives have a fitted effect of over 55% in size
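V1b-HEK293 cells; cpd 30 min 37C; 25 nM vasopressin 5 min; lyse 10 min; AlphaScreen beads 5 hr RT. Normalized to DMSO basal and 25 nM vasopressin; AC50 by Hill fit.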
Caspase-7 inhib: allosteric or competitive inhibitors of human caspase-7 | P55210 | recombinant caspase-7, Ac-DEVD-AFC fluorescence rate | Potency, µM (series often up to 57.5 µM), hits mostly inhibitors | 0.02% of 75,000 active | AID 889; active = well fitted inhibition curve with a large enough effect in the main read-out, with a control signal flat, not every such curve was filed as active; inconclusive = small, poorly fitted or top-dose-only effect, or a change in a side signal
HEK293 cAMP ctrl: counter-screen for TSHR agonists: cAMP increase in parental HEK293; 2.5% of 73,000 active; parental HEK293 CNG cAMP sensor, membrane potential fluorescence; AID 938; Potency, µM (doses to about 57.1 µM), actives largely listed as activators; note: nearly all actives have a fitted effect of over 55% in size
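Parental HEK 293 cells stably expressing a modified CNG channel (no TSHR) report cAMP rise as membrane depolarization. Membrane potential dye with 100 uM RO 20-1724 was loaded for 60 min at room temperature, then compound added for 30 min; fluorescence read at 590 nm.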
Casp1 inh: blocks human caspase-1 allosterically or competitively; P29466; Caspase-1 enzyme, Ac-WEHD-AFC fluorogenic rate; Potency, µM (series often up to 57.5 µM), actives largely listed as inhibitors; 0.03% of 75,000 active; AID 900
Numbers stand for hits; n = inactive; u = inconclusive; x = no result given; ! = not active in a repeat; [ ] = remark or other dose. Unless noted, calls come from the whole dose curve; as a rule, active = well fitted curve in the direction sought with a large enough effect; inconclusive = small, poorly fitted or top-dose-only effect, or another doubt; inactive = no such curve, though single readings can be large; an effect the other way counts as inactive or inconclusive.

SMILES | TSHR ag | ALOX15 inhib | ERK AVP block | Caspase-7 inhib | HEK293 cAMP ctrl | Casp1 inh
C[C@]1(C(=O)NCc2cc(F)cc(C(F)(F)F)c2)C=C[C@@H](Cc2ccccc2)N1C(=O)c1ccccc1 | u | n | n | n | 16µM | n
CCNc1nc(N)c(C(=O)c2ccc(Cl)s2)s1 | n | n | 3.16µM | n | n | n
Cc1cc(C)n(-c2nc(-c3cccc(Cl)c3)cs2)n1 | n[11.4 µM] | n[11.4 µM] | n | n | n[11.4 µM] | n
N.N.O=C(O)C1(C(=O)O)CCC1.[Pt] | u | 0.631µM | n | u | u | u
O=C(Nc1ccc2c(c1)OCCO2)C1CCCN(S(=O)(=O)c2cnc[nH]2)C1 (stereo not given) | n | n | n | n | n | n
Cc1nnc(NC(=O)c2ccco2)s1 | n | n | x | n | n | n
OCc1cn(-c2ccccc2)nc1-c1ccc2c(c1)OCCO2 | n | n | 25.1µM | n | n | n
O=C1CC(c2cccc(Cl)c2)Cc2nc(N3CCOCC3)ncc21 (stereo not given) | u | n | u | n | 5.01µM | n
Cc1ccc2c(c1)c1c(n2CC(O)Cn2c(C)nc3ccccc32)C(=O)CCC1 (stereo not given) | n | n | n | n | n | n
CC(=O)C1=C(C)NC(SCC(=O)c2ccc(Cl)c(Cl)c2)=C(C#N)C1c1ccco1 (stereo not given) | n | 13µM | n | u | n | x
CC(C)n1c(C(=O)OCC(=O)NCc2ccc3c(c2)OCO3)cc2sccc21 | u | n | n | n | 7.9µM | n
O=C(c1ccco1)N1CCC2(CC1)CN(Cc1cc(C(F)(F)F)cc(C(F)(F)F)c1)C2 | u | n | n | n | 15.8µM | n
COc1ccccc1-n1cnc(N)c1C(C)=O | n | n | n | n | n | n
Cn1cccc1C(=O)N1CCC[C@@]2(CCN(Cc3ccc(C#N)cc3)C2)C1 | n | n | n | n | n | n
CCC(C)C1C(C#N)=C(N)Oc2n[nH]c(C)c21 (stereo not given) | n | n | x | n | n | n
Nc1ccccc1S[C@@H](C[N+](=O)[O-])c1ccc2c(c1)OCO2 | n[11.4 µM] | 2.5µM | u | n[11.5 µM] | n[11.4 µM] | n[11.5 µM]
Cc1nc2cnc(N3CCNCC3)nc2n(CCC#N)c1=O | n | n | n | u | n | x
N#CC1=C(N)Oc2n[nH]c(-c3ccccc3)c2C1c1ccncc1 (stereo not given) | n | n | n | n | n | n
COc1ccc2c3c(cccc13)NN=C2C | n | 13µM | n | u | n | u
N#CC1=C(N)Oc2n[nH]c(-c3ccc(F)cc3)c2C1c1cccnc1 (stereo not given) | n[11.4 µM] | n | 16µM | n | n | n
Cc1cccn2cc(CCNC(=O)c3ccc(Br)o3)nc12 | u | n | x | n | 32µM | n
Cc1ccc([N+](=O)[O-])cc1S(=O)(=O)N(C)C | n | 25µM! | n | n | n | n
CCOC(=O)N1CCC(NC(=O)CSCc2nc(-c3sccc3C)oc2C)CC1 | n | n | n | n | n | n
CCC1=C(OC(=O)N(CC)CC)N2C(=O)OC(=NCCOC)[C@]2(C)[C@H]2C1=CC[C@H]1C(=O)NC(=O)[C@H]12 | x | x | n | n | x | n
CCNC(=O)[C@H]1O[C@H](n2cnc3c(N)nc(NCCc4ccc(CCC(=O)O)cc4)nc32)[C@@H](O)[C@@H]1O | n | u | n | n | n | n
SMILES | TSHR ag | ALOX15 inhib | ERK AVP block | Caspase-7 inhib | HEK293 cAMP ctrl | Casp1 inh
N#Cc1c(C(F)(F)F)cc(-c2ccco2)nc1SCc1ccccn1 | u | n | n | n | 32µM | n
COCCCn1c2nc3ccccc3nc2c2c(=O)n(Cc3ccccc3Cl)cnc21 | u | n | n | n | 25µM | n
CN(C)c1ccc(-c2nc(-n3ccnc3)c3ccccc3n2)cc1 | u | n | n | u | n | x
COc1cc(C(=O)NCc2ccc3c(c2)OCO3)ccc1OCc1c(C)noc1C | n | 13µM | n | n | n | n
O=C1C=C[C@@H](O)[C@H]2[C@@H]3C(=O)N(Cc4ccccc4)C(=O)[C@@H]3CC[C@H]12 | n[11.4 µM] | n[11.4 µM] | n[11.5 µM] | n[11.5 µM] | n[11.4 µM] | n[11.5 µM]
CCCn1c(SCC(N)=O)nnc1-c1ccco1 | n | n | n | n | n | n
Cc1cccc(CNc2ccnc(-c3cccc(C#N)c3)n2)c1 | u | u | n | n | u | n
COC(=O)c1ccc(C(NC(=O)OCc2ccccc2)/C(=C/[C@@H](C)C(=O)NCc2ccc(-c3ccccc3)cc2)c2cccnc2)cc1 (stereo not given in full) | n | n | n | n | n | n
Cc1occc1-c1nnc(SCc2cc(=O)n3cc(Br)ccc3n2)n1C | n | u | n | n | n | n
CCCCn1nnnc1NCc1cccnc1 | n | n | n | n | n | n
Cc1cc(=O)oc2cc(OC(C)C(=O)N3CCCc4ccccc43)ccc12 (stereo not given) | u | n | n | n | 25.1µM | n
CCC(C)C1C(C#N)=C(N)Oc2n[nH]c(-c3ccccc3)c21 (stereo not given) | u | n | x | n | 25µM | n
O=C(O)[C@H]1CCCC[C@@H]1c1c2ccc(=O)c(O)c-2oc2c(O)c(O)ccc12 | u | u | n[11.5 µM] | n[11.5 µM] | u | n[11.5 µM]
Cc1ccc(C(=O)CSc2nc(C)cc(SCc3nnc(-c4ccccc4)o3)n2)cc1 | u | n | n | n | 7.9µM | n
CCNc1ncc2nc(-c3cn(C)c4ccccc34)c(=O)n(C[C@H]3CCCO3)c2n1 | n | n | u | n | n | x
Cc1ccccc1Nc1nc(CSc2nnc(-c3ccoc3C)n2C)cs1 | x | 13µM | n | n | n | n
CCOC(=O)C1=C(N)OC2=C(C(=O)CC(C)(C)C2)C1c1cccnc1 (stereo not given) | u | n | n | n | u | n
Cc1occc1-c1nnc(SCC(=O)NCCc2ccccc2)n1Cc1ccccc1 | u | n | n | n | 20µM | n
COc1ccc(-c2cc(=O)c3ccccc3s2)cc1 | u | u | 12.6µM | n | u | n
O=C(Nc1cccs1)Nc1ccccc1Cl | n | 13µM | u | n | n | n
CC(C)N(Cc1nc(-c2ccc(Cl)cc2)no1)C(=O)CCC1CCCC1 | u | u | n | n | 20µM | n
CC1=C(C(=O)OCc2ccccc2)C(c2ccc(C3CCCCC3)cc2)NC(=O)N1CCCCCC(=O)O (stereo not given) | u | n | n | n | 32µM | n
C[C@@H]1OC(OC2CC[C@@]3(C)C(CC[C@@]4(C)C3CC=C3C5CC(C)(C)CC[C@]5(C(=O)OC5OCC(O)[C@@H](O)[C@@H]5OC5O[C@@H](C)[C@H](O[C@H]6OC(CO)C(O)C(O)C6O)C(O)C5O)C(O)C[C@@]34C)C2(C)C)C(O)C(O)[C@H]1OC1OCC(O)C(O)[C@H]1O (stereo not given in full) | x | n | 13µM | n | x | n
COCC(=O)NCc1ccc2c(c1)OCO2 | n | n | n | n | n | n
